# Screening data: PubChem BioAssay, several laboratories
# This is a sample that favours compounds with a hit; in the whole collection about 2.7% have one here.
# Shn3 inh set2 = reduction of Shn3 3'UTR firefly luciferase signal, primary screen, Schnurri-3 inhibitor project, cell-based, Clone20 osteoblasts, set 2 | Clone20 osteoblast Shn3 3'UTR firefly luciferase, 24 h | inhibition, % at 12.5 µM | actives 0.52% (n = 360,000);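 active = mean inhibition of at least 75% with every replicate also reaching 75%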
# CF NFkB inh = inhibitors of PAF-induced NF-kB signaling, primary screen, cell-based, GFP fluorescence, uHTS | KKLEB NF-kB-GFP reporter, GFP fluorescence overnight | inhibition, % at 5 µM | actives 0.86% (n = 360,000) | AID 588850, 2011;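 active = at least 50% inhibition at 5 µM, scaled per plate between neutral and stimulator controls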;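 note: PAF is a Pseudomonas aeruginosa culture filtrate used as stimulus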
# MITF TRPM1 inh = inhibitors of MITF-dependent TRPM1 promoter reporter, primary screen, cell-based, SK-MEL-5, single point, luciferase; SK-MEL-5 TRPM1 promoter luciferase, 24 h; inhibition, % at 12.5 µM; actives 0.83% (n = 330,000); AID 488899, 2010;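 active = mean inhibition across replicates of 60% or more, whatever share of single replicates reaches that level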
# KKLEB cytotox = cytotoxicity in KKLEB CF airway cells, primary screen, cytotoxicity control for CF NF-kB inhibitor project, cell-based, uHTS, fluorescence assay plates. KKLEB CF airway cells viability, ATPlite luminescence, overnight; active compounds read low; cells stimulated with P. aeruginosa culture filtrate. activity change (cytotoxicity), % at 5 µM. actives 0.36% (n = 360,000);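 active = corrected activity change at or below -50% at 5 µM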
# Peg3 prom inh = Peg3 promoter-driven luciferase inhibitors, primary screen, cell-based, HeLa, luciferase luminescence; HeLa PEG-Prom luciferase reporter, overnight; inhibition, % at 20 µM; actives 1.7% (n = 360,000); AID 588405, 2011;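 active = inhibition of at least 50% at 20 µM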
# HIF-2a block = HIF-2a reporter inhibitors, primary screen, luminescence, 786-0 RCC cells; 786-0 RCC cells HIF-2a reporter, luciferase luminescence, overnight; AID 624352, 2012; inhibition, % at 18.8 µM; actives 0.72% (n = 360,000);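 active = inhibition of the luminescence signal of 40% or more relative to plate controls, in a single-dose primary screen at 18.75 µM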
# CF NFkB conf = inhibitors of PAF-induced NF-kB signaling, retest, confirmation, cell-based, GFP fluorescence, single concentration; actives 64% (n = 1,300); shares compounds with CF NFkB inh; inhibition, % at 5 µM; KKLEB CF airway cells, overnight; in the data active = inhibition above about 40%;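 note: stimulus PAF is a Pseudomonas aeruginosa filtrate and not platelet activating factor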
# Numbers stand for hits; i = inactive; nt = not tested or not shown.
SMILES,Shn3 inh set2,CF NFkB inh,MITF TRPM1 inh,KKLEB cytotox,Peg3 prom inh,HIF-2a block,CF NFkB conf
CC(C)c1nc(NCCO)c(C#N)c2c1CCCC2,i,71,i,i,i,i,55
CC1=C(C(=O)N2CCCCCC2)CC(CC(=O)NCCCN(C)C)C(=O)N1CCCN1CCCC1=O (stereo unspecified),nt,nt,nt,nt,nt,i,nt
Clc1cccc(Cc2c(-c3ccco3)nc3ccc(Cl)cn23)c1,i,69.5,nt,i,i,i,i
COc1cc(F)ccc1-c1csc(C(C)(O)c2ccc(F)c(F)c2)n1 (stereo unspecified),i,i,nt,i,i,i,nt
CN1CCCC1CCNc1ccc2sc3ccccc3c(=O)c2c1 (stereo unspecified),i,i,i,i,i,i,nt
Cc1ccccc1S(=O)(=O)NC(=O)C1(C)CCN1C(=O)CC1CCCCC1 (stereo unspecified),i,i,nt,i,i,i,nt
O=C(NCCN1CCCC1)c1ccccc1Cl,i,i,i,i,i,i,nt
COC(=O)c1csc(-c2ccc(CO)o2)n1,i,i,nt,i,i,i,nt
CCOC(=O)c1c(C)[nH]c(C(=O)N/N=C/c2ccc(Br)cc2)c1C,i,56,i,i,i,i,79
COCCN1Cc2cccc(C(=O)Nc3cccc(-c4nc5ccccc5[nH]4)c3)c2C1=O,i,57,i,i,i,i,68
Cc1cccc(-c2noc(-c3ccc4c(c3)OCO4)n2)c1,i,i,i,i,i,i,nt
Nc1nc(-c2ccccc2)nc(-c2ccccc2O)n1,i,57,i,i,i,i,i
Cc1ccc(C(C(=O)NCc2ccccc2)N(Cc2cccs2)C(=O)c2ccc3c(c2)OCCO3)cc1 (stereo unspecified),i,91,i,i,63,i,105
CC(=O)Oc1c(Cl)cc(N(C(C)=O)S(=O)(=O)c2ccccc2)c2ccccc12,i,57.1,nt,i,i,i,54.2
O=C(NC1CCCC(C(F)(F)F)C1)c1ccc([N+](=O)[O-])o1 (stereo unspecified),i,92,66,i,71,i,53
COc1ccc(-c2csc3ncnc(NCCO)c23)cc1,i,77,i,i,i,i,86
COc1ccc(NC(=O)C[C@H]2C(=O)N(Cc3ccccc3)C[C@@H]2CSC)cc1,i,i,nt,i,i,i,nt
CCOC(=O)c1cccc(NS(=O)(=O)c2ccc(NC(C)=O)cc2)c1,i,52,i,i,i,i,44
CCOc1ccc(-c2ccc(SCC(=O)Nc3nnc(CC)s3)nn2)cc1,i,i,i,i,i,i,nt
CC(=O)C1CCC2C3CCC4=CC(=O)CC[C@]4(C)[C@@]3(F)C(O)C[C@]12C (stereo partly specified),i,56,i,i,i,i,i
CN(c1ccccc1)S(=O)(=O)c1ccc(NC(=O)c2ccccc2)cc1,i,i,i,i,i,i,nt
CC(=O)N(c1ccccc1Cl)S(=O)(=O)c1ccc(Cl)cc1,i,i,i,i,i,i,nt
CC(C)c1ccccc1NC(=O)COC(=O)c1c2c(nc3ccccc13)CCN(Cc1ccccc1)C2,i,75,i,i,57,i,73
COc1ccc2c(c1)c(C(C)=O)c(C)n2-c1ccc(C(C)=O)cc1,i,64,i,i,i,i,74
CN(C(=O)c1cc2c(cc1Br)OCO2)c1cccc2ccccc12,i,i,nt,i,i,i,nt
SMILES,Shn3 inh set2,CF NFkB inh,MITF TRPM1 inh,KKLEB cytotox,Peg3 prom inh,HIF-2a block,CF NFkB conf
CCC(C(=O)OCC(=O)C1(O)CCC2C3CCC4=CC(=O)CCC4(C)C3C(O)CC21C)C(C)C (stereo unspecified),i,56,i,i,i,i,i
COc1ccc(-c2ccc([C@H]3[C@@H]4C=CCC[C@@]4(C)C(=O)N3Cc3ccccc3)c(F)c2)cc1OC,i,53,i,i,i,i,i
COc1cc(/C=C/C(=O)NC(C)(C)C)ccc1OCc1ccccc1,i,i,i,i,i,i,nt
C[C@H]1CN([C@@H](C)CO)S(=O)(=O)c2ccc(C#Cc3ccccn3)cc2O[C@@H]1CN(C)C(=O)C1CC1,i,i,nt,i,i,i,nt
CC(=O)c1ccc(NC(=O)CSc2nc(Nc3ccccc3)nc(N3CCOCC3)n2)cc1,i,i,i,i,i,i,nt
Oc1ccc(Br)cc1-c1nc2cnccn2c1NC1CCCCC1,i,i,i,i,i,i,nt
Cc1ccc(Cn2ccsc2=NC(=O)COC(=O)c2ccc(NC(=O)CC#N)cc2)cc1,i,i,i,i,i,i,nt
CC(C)Oc1ccc(C(=O)NC2CCCCC2)cc1,i,i,i,i,i,i,nt
CC(=O)Oc1ccc(N(C(C)=O)S(=O)(=O)c2ccccc2)c2ccccc12,i,68.9,nt,i,i,i,i
CCOC(=O)c1c(NC(N)=O)sc(C)c1C,i,i,i,i,i,i,nt
CCCN1C2CCCC1CC(NC(=O)c1ccc(C(C)(C)C)cc1)C2 (stereo unspecified),i,i,i,i,i,i,nt
CCOC(=O)c1c(C)[nH]c(C(=O)OCC(=O)Nc2cc(C)ccc2OC)c1C,i,50,i,i,i,i,i
Cc1ccc(/C(=C\CN2CCCC2)c2ccccn2)cc1,i,51,i,i,i,i,i
OC(c1ccccc1)(c1ccccc1)C1CCN(CCCOc2cccc(OC(F)(F)F)c2)CC1,nt,nt,nt,nt,nt,i,nt
CN(C)/C=C/C(=O)c1ccc2noc(-c3ccccc3)c2c1,i,57,i,i,i,i,82
COc1ccc(C2CC(c3ccccc3)=NN2C(=O)COC(=O)c2ccc(S(C)(=O)=O)cc2)cc1 (stereo unspecified),i,55,i,i,i,i,46
Cc1ccc(NC(=O)CN(C)C(=O)Cc2ccc(Cl)c(Cl)c2)cc1,i,i,i,i,i,i,nt
CC1(C)Cc2c(sc(NC(=O)COc3ccc(Cl)cc3)c2C(N)=O)C(C)(C)N1,i,i,i,i,i,i,nt
COc1ccc(CNC(=O)[C@@H]2CC=C[C@@H]3CCN(Cc4ccc(Cl)c(Cl)c4)C(=O)[C@@H]32)cc1,i,i,i,i,i,i,nt
C[C@@H]1CN([C@H](C)CO)S(=O)(=O)c2ccc(C3=CCCCC3)cc2O[C@H]1CN(C)C(=O)Cc1cccnc1,i,i,nt,i,i,i,nt
CC1CCc2c(sc3ncnc(N4CCOCC4)c23)C1 (stereo unspecified),i,66,i,i,i,i,63
